BLM inh – blocks DNA unwinding by human BLM helicase | recombinant BLM DNA unwinding, fluorescence dequenching | P54132 | hit rate 0.2% among 350,000 | Potency, µM (titrated, usually from 56.1 µM), without a hit: top-dose activity change, negative = inhibition, most hits filed as inhibitors;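 also: plate controls were vehicle for no effect and no enzyme for full effect; nearly all actives have a fitted effect of over 35% in size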
TRb-SRC2 inh – inhibitors of human thyroid hormone receptor beta-SRC2 interaction | Potency, µM (highest dose often 106 µM), inactives show at the highest dose activity change, negative = inhibition, hits mostly inhibitors | P10828 | TRbeta-SRC2 peptide binding, fluorescence polarization; receptor liganded with 1 µM T3 | hit rate 0.065% among 280,000;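 also: plate controls were bound peptide for no effect and peptide without receptor for full effect; nearly all actives have a fitted effect of over 50% in size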
Target sequence (P10828 whole entry, looked up): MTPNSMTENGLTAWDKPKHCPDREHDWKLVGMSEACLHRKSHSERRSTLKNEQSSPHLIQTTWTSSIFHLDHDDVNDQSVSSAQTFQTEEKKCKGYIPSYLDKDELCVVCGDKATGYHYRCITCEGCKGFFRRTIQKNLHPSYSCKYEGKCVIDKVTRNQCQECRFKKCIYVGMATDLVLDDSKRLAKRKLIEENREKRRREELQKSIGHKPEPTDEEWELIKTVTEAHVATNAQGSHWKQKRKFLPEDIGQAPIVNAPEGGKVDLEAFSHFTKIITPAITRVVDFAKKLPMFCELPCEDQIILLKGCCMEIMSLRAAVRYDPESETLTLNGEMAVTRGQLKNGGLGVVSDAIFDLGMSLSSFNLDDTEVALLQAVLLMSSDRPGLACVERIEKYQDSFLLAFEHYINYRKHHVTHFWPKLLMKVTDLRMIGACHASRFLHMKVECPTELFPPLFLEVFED
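Each compound concentration gave % activity, normalized to unbound and bound Texas Red SRC2 controls, from polarization read after 5 hr ambient incubation with T3-loaded human TRb LBD.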
APE1 inh-1 – inhibitors of human APE1 endonuclease | recombinant APE1, TAMRA/BHQ-2 abasic DNA cleavage fluorescence | Potency, µM (series often up to 65.8 µM), inactives show at the highest dose activity change, negative = inhibition, usual class: inhibitors | hit rate 0.35% among 350,000;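 also: plate controls were vehicle for no effect and reference inhibitor for full effect; nearly all actives have a fitted effect of over 55% in size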
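APE1 at 0.75 nM final was preincubated with compound 15 min at room temperature, then 50 nM double-stranded THF abasic-site substrate (5'-TAMRA/3'-BHQ-2) was added. Fluorescence (ex 525/em 598 nm) was read kinetically; third-minus-first read gave activity.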
RECQ1 inh-1 – RECQ1 (human) helicase inhibition; P46063; RECQ1 DNA unwinding, red fluorescence kinetic read; hit rate 0.54% among 240,000; Potency, µM (series often up to 57.3 µM), for inactives: at the highest dose activity, negative = inhibition, actives largely listed as inhibitors; AID 2549;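 also: plate controls were vehicle for no effect and no enzyme for full effect; nearly all actives have a fitted effect of over 30% in size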
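50 nM RECQ1T1 preincubated 15 min with compound in Tris pH 8.0 buffer with MgCl2, DTT, Tween-20 and 2.5 ug/ml poly(dI-dC); started with 200 nM TAMRA/BHQ-2 forked duplex and 2 mM ATP. Unwinding read as fluorescence (525/598 nm), two reads 2 h apart.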
TexasRed fluor – alters Texas Red total fluorescence, flagging assay interference; AID 1479; Potency, µM (highest dose often 106 µM), for inactives: at the highest dose fluorescence change, negative = quenching; hit rate 0.29% among 280,000; TRb/SRC2 Texas Red total fluorescence interference; active = well fitted curve in either direction with a large enough effect; inconclusive = small, poorly fitted or top-dose-only effect
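Flags fluorescent or light-absorbing compounds by total fluorescence, S + 2P, at 555 nm excitation and 632 nm emission. Mixture: 20 nM Texas Red SRC2 peptide, 0.6 uM human TRb LBD, 1 uM T3, 5% DMSO; compound exposure 5 h at ambient temperature.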
RGS12 GoLoco inh – inhibitors of human Gai1-RGS12 GoLoco interaction (red fluorophore) | Potency, µM (titrated, usually from 61.6 µM), inactives show at the highest dose activity, negative = inhibition, usual class: inhibitors | hit rate 0.44% among 230,000 | Gai1:RGS12 GoLoco peptide FP, rhodamine, 10 min | P63096; active = well fitted inhibition curve with a large enough effect, not every such curve was filed as active; inactive = no such curve, though single readings can be large or run the other way; also: nearly all actives have a fitted effect of over 30% in size
APE1 dye cs – displaces fluorescent dye from DNA, flagging APE1 artifacts | shares compounds with APE1 inh-1 | DNA fluorescent dye displacement counterscreen, fluorescence | Potency, µM (doses to about 28.5 µM), for inactives: at the top dose activity change, negative = inhibition, actives largely listed as inhibitors | hit rate 7% among 480 | AID 2564;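 also: loss of thiazole orange fluorescence as the dye is displaced from duplex DNA; 0% = ThO with dsDNA and no compound and -100% = ThO without dsDNA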
EndoIV counter – Endo IV (E. coli) inhibition counter-screen | Potency, µM (doses to about 27.1 µM), without a hit: at the highest dose activity change, negative = inhibition, actives largely listed as inhibitors | shares compounds with APE1 inh-1 | E. coli Endo IV, fluorogenic AP-site DNA cleavage | hit rate 4% among 560 | AID 2565;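 also: plate controls were uninhibited enzyme wells for no effect and no enzyme buffer wells for full effect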
APE1 inh-2 – APE1 (human) endonuclease inhibition, confirmation; shares compounds with APE1 inh-1; purified APE1, fluorogenic abasic-site DNA cleavage; Potency, µM (highest dose often 57.1 µM), for inactives: at the top dose activity change, negative = inhibition, hits mostly inhibitors; hit rate 44% among 750; also: nearly all actives have a fitted effect of over 30% in size
APE1 FP inh – displaces DNA from human APE1 in FP assay; shares compounds with APE1 inh-1; APE1 binding to TAMRA-labelled double-stranded DNA, fluorescence polarization displacement; Potency, µM (top dose mostly 28.5 µM), for inactives: at the top dose activity, negative = inhibition, hits mostly inhibitors; hit rate 7% among 480
RECQ1 conf – confirmation of human RECQ1 helicase inhibitors | shares compounds with RECQ1 inh-1 | RECQ1 helicase DNA unwinding, fluorescence | Potency, µM (titrated, usually from 229 µM), for the others: top-dose activity change, negative = inhibition, actives largely listed as inhibitors | hit rate 28% among 610; also: nearly all actives have a fitted effect of over 45% in size
ADP FP counter – ADP displacement flagged in RECQ1 inhibitor counter-screen. Potency, µM (titrated, usually from 228 µM), inactives show at the highest dose activity change, negative = inhibition, hits mostly inhibitors. shares compounds with RECQ1 inh-1. hit rate 27% among 530. ADP fluorescence polarization displacement counterscreen; also: nearly all actives have a fitted effect of over 45% in size
RECQ1 inh-2 – confirmation of human RECQ1 helicase inhibitors | shares compounds with RECQ1 inh-1 | recombinant RECQ1 DNA unwinding, red fluorescence | Potency, µM (highest dose often 119 µM), for the others: at the top dose activity, negative = inhibition, usual class: inhibitors | hit rate 15% among 1,100; also: nearly all actives have a fitted effect of over 50% in size
* = called active by the depositor; [ ] = dose if it differs, or a comment. Sampled rows, rich in hits. Any-hit rate of the full collection: about 0.9%. Unless noted, calls follow the shape of the dose curve; as a rule, active = well fitted curve in the direction sought with a large enough effect; inconclusive = small, poorly fitted or top-dose-only effect, or another doubt; inactive = no such curve, though single readings can be large; an effect the other way counts as inactive or inconclusive. Unless noted, % is scaled to controls: 0 for no effect and ±100 for the full control effect; potency is read from the fitted curve at half-maximal effect.

For Cc1cc(C)c(NS(=O)(=O)c2ccc(-c3coc(C)n3)cc2)c(C)c1 the results were BLM inh -2%, TRb-SRC2 inh 2% and TexasRed fluor 0%.
For Cc1cc(C(=O)Nc2c(C)nc3ccccn3c2=O)ccc1[N+](=O)[O-] the results were BLM inh 0%, TRb-SRC2 inh 0% and TexasRed fluor -2%.
Screening Cc1ccc(NC(=O)c2c3c(nc4ccccc24)CCC3)cc1S(=O)(=O)N(C)C returned BLM inh -12%, TRb-SRC2 inh -6%, APE1 inh-1 inconclusive, RECQ1 inh-1 inconclusive, TexasRed fluor -6%, RGS12 GoLoco inh 17% and RECQ1 inh-2 inconclusive.
O=C(COC(=O)c1cccnc1Cl)NCc1ccco1 was read as BLM inh -8%, TRb-SRC2 inh -3%, APE1 inh-1 inconclusive, RECQ1 inh-1 inactive, TexasRed fluor -2%, RGS12 GoLoco inh 1% and APE1 inh-2 inconclusive.
Screening C=C(C)C(=O)OCCC[Si](OC)(OC)OC returned TRb-SRC2 inh 2%[201 µM] and TexasRed fluor 3%[201 µM].
Screening Cc1ccc(CNC(=O)CCS(=O)(=O)c2ccc(Br)cc2)cc1 returned BLM inh -17%, TRb-SRC2 inh -4%, APE1 inh-1 inconclusive, RECQ1 inh-1 inconclusive, TexasRed fluor 1%, RGS12 GoLoco inh -22%, APE1 inh-2 inconclusive and RECQ1 inh-2 inconclusive.
For CNc1ccc(/C=C/C(=O)c2ccc(C)cc2)cc1[N+](=O)[O-] the results were BLM inh -7%, TRb-SRC2 inh -2%, APE1 inh-1 -11%, RECQ1 inh-1 inconclusive, TexasRed fluor 9%, RGS12 GoLoco inh 6% and RECQ1 inh-2 53%.
`COc1ccc(/C=N/NC(=O)c2cc(O)c(O)c(O)c2)cc1Cn1cc([N+](=O)[O-])cn1` gave BLM inh inconclusive, TRb-SRC2 inh 17%, APE1 inh-1 1.6µM*, RECQ1 inh-1 1.8µM*, TexasRed fluor -8%, RGS12 GoLoco inh 9%, APE1 dye cs inconclusive, EndoIV counter 96%, APE1 inh-2 1.3µM*, APE1 FP inh -10%, RECQ1 conf inconclusive and ADP FP counter -10%[91.9 µM].
`CCOC(=O)c1cc(-c2ccc(N3CCOCC3)cc2)nn1-c1ccccc1C(=O)O` gave BLM inh -25%, TRb-SRC2 inh 3%, APE1 inh-1 2.5µM*, RECQ1 inh-1 11µM*, TexasRed fluor -4%, RGS12 GoLoco inh -3%, APE1 dye cs 3%, EndoIV counter inconclusive, APE1 inh-2 inconclusive, APE1 FP inh inconclusive, RECQ1 conf 45µM*, ADP FP counter 36%[91.9 µM] and RECQ1 inh-2 inconclusive.
`N=C1/C(=C\c2ccc(SCc3ccco3)o2)C(=O)N=C2SC=NN12` gave BLM inh -6%, TRb-SRC2 inh -6%, APE1 inh-1 3.2µM*, RECQ1 inh-1 8.9µM*, TexasRed fluor inconclusive, RGS12 GoLoco inh 255%, APE1 dye cs 15%, EndoIV counter 10%, APE1 inh-2 inconclusive, APE1 FP inh 4% and RECQ1 inh-2 inconclusive.
COc1ccc(N=C2NC(=O)/C(=C\c3ccco3)S2)cc1 was read as BLM inh inconclusive, TRb-SRC2 inh 4%, APE1 inh-1 7.9µM*, RECQ1 inh-1 16µM*, TexasRed fluor -28%, RGS12 GoLoco inh 10%, APE1 dye cs -12%, EndoIV counter 10%, APE1 inh-2 13µM*, APE1 FP inh -5%, RECQ1 conf inconclusive, ADP FP counter -13%[91.9 µM] and RECQ1 inh-2 inconclusive.
Screening O=C(O)C[C@@H]1C(=O)O[C@@H]2C(COC(=O)c3cc(O)c(O)c(O)c3)O[C@@H](OC(=O)c3cc(O)c(O)c(O)c3)[C@@H](OC(=O)c3cc(O)c(O)c4c3[C@H]1[C@H](O)C(=O)O4)[C@H]2OC(=O)c1cc(O)c(O)c(O)c1 (stereo partly specified) returned BLM inh 0.1µM*, TRb-SRC2 inh 16%, APE1 inh-1 0.0089µM*, RECQ1 inh-1 0.11µM*, TexasRed fluor inconclusive, RGS12 GoLoco inh -13%, APE1 dye cs inconclusive, EndoIV counter inconclusive, APE1 inh-2 0.0022µM*, APE1 FP inh inconclusive, RECQ1 conf 0.45µM* and ADP FP counter 32µM*.
C=C(CO)C1Cc2cc(C(C)=O)ccc2O1 (stereo unspecified) was read as BLM inh -7%, TRb-SRC2 inh -3%, APE1 inh-1 20µM*, RECQ1 inh-1 inconclusive, TexasRed fluor -4%, RGS12 GoLoco inh -2%, APE1 dye cs 2%, EndoIV counter 8%, APE1 inh-2 10µM*, APE1 FP inh -37% and RECQ1 inh-2 inconclusive.
Screening Cc1ccc(OCC(O)CNS(=O)(=O)c2ccccc2C(=O)O)cc1 (stereo unspecified) returned BLM inh -12%, TRb-SRC2 inh -1%, APE1 inh-1 5%, RECQ1 inh-1 8%, TexasRed fluor -6%, RGS12 GoLoco inh 9%, RECQ1 conf -1% and ADP FP counter 3%.
